PubChem BioAssay (NCI)
“And” between values parts separate entries of the source, which are not always exact repeats. Identical values can stand only once. About 83,000 compounds went through this panel and 20% of them were active in at least one assay; those are over-represented in the sample as a whole.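 Each cell line was grown in a 96-well plate and treated with one concentration of compound for 48 hours. Values below 10 were considered active.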 The source made the active and inactive calls.

Test system: NCI-H226 lung
Experiment: NCI-60 one-dose screen, 48 h (100 = growth as untreated, 0 = no growth, -100 = all killed)
Settings: 10 µM unless noted
Method: Growth inhibition of the NCI-H226 human Non-Small Cell Lung tumor cell line is measured as a screen for anti-cancer activity. Cells are grown in 96 well plates and exposed to the test compound for 48 hours. Compounds are tested at a single concentration, which is 10^-5 M for most compounds. The reported endpoint is percent growth (GI% or GIPRCNT), where numbers from 0 - 100% represent growth inhibition, and numbers from -100% - 0 represent cell death. For example, a value of 40 represents 60% growth inhibition. A value of 0 means no net growth occurred over the course of the experiment. A value of -40 indicates 40% of cells at the beginning of the experiment died by the end of the experiment. A value of -100 means all cells are dead at the end of the experiment.
NCI-60 Human Tumor Cell Lines Screen was performed using the standard one-dose NCI protocol, which is described in more detail at https://dtp.cancer.gov/discovery_development/nci-60/default.htm.
Compounds with GIPRCNT values below 10 were considered active. Activity score was based on GIPRCNT using the following formula: […]
Score is 0 for GIPRCNT values of 100 or above, 50 for GIPRCNT values of 0, and 100 for GIPRCNT values of -100.

SMILES	growth
CN1CCN(Cc2ccc(NC(=O)c3cncc(C#Cc4cnc5ccc(N)nn45)c3)cc2C(F)(F)F)CC1	17.2% (inactive)
Nc1cc(C(=O)N/N=C\c2ccc(OC(F)F)c(OC3CCCC3)c2)nn1CC(O)c1ccccc1 (stereo not given)	92.7% (inactive)
Cn1ncc2c(C(=O)c3ccc(F)cc3)nc(C(C)(C)C)nc21	101% (inactive)
C[C@]12CC[C@H]3[C@@H](CC=C4C[C@@H](O)CC[C@@]43C)[C@@H]1CC[C@@H]2[C@](C)(O)CCc1cccnc1	73.4% (inactive)
CC/C(=C(/c1ccc(Cl)cc1)c1ccc(OCCN)cc1)c1ccccc1	105% (inactive)
C#CCN(C)CCCOc1ccc(NCc2ccc(/C=C/C(=O)NO)cc2)cc1Cl	-11.7% (active)
O=C(CCCCCCNC(=O)C(O)(O)C(F)(F)F)Nc1ccc(Cl)cc1	66.6% (inactive)
COc1cc(-c2nc(-c3ccccc3)[nH]c2-c2ccnc(NCCCNS(=O)(=O)c3ccc(C(F)(F)F)cc3)n2)ccc1Cl	36.2% (inactive) and 51.7% (inactive)
N#Cc1cccc(-c2cc(-c3ccc4c(c3)OCCO4)[nH]n2)c1	72.2% (inactive)
COc1ccc2sc(NC(=O)CCCCCCNC(=O)C(O)(O)C(F)(F)F)nc2c1	24.6% (inactive)
N#Cc1cnc2ccc(-c3cnc4n[nH]nc4c3)cc2c1N1CCc2cc(F)c(Cl)cc21	11.7% (inactive)
CCN(CC)c1ccc(/C=N/NC(=O)c2ccc(NS(C)(=O)=O)cc2)c(O)c1	39.3% (inactive)
Cc1[nH]c(C(=O)Nc2ccc(C(N)=O)cc2N2CCOC(C)C2)c(Cl)c1Cl (stereo not given)	89.9% (inactive)
CCOC(=O)C(=O)Nc1ccc2c(ccn2C(=O)c2cccc(F)c2)c1	97.2% (inactive)
Brc1cc(-c2cc(-c3ccc4c(c3)OCCO4)[nH]n2)cs1	74% (inactive)
C(=N\Nc1nc(N/N=C/c2ccc3c(c2)OCO3)nc(N2CCCCC2)n1)/c1ccc2c(c1)OCO2	101% (inactive)
O=C1CSC(c2cn(-c3ccccc3)nc2-c2ccc(Cl)cc2)N1c1ccccc1 (stereo not given)	98.4% (inactive)
C#Cc1cc(OC)c(C(=O)Nc2ccc(F)cc2C(=O)Nc2cccc(S(=O)(=O)C(F)(F)F)c2)cn1	13.1% (inactive)
C#CCOc1ccccc1C(OC(=O)c1ccccc1)C(=O)NC(C)(C)C(C)(C)C (stereo not given)	82.1% (inactive)
COc1ccc([C@H]2C(=O)N(c3cc(OC)c(OC)c(OC)c3)[C@@H]2c2ccc(OC)c(O)c2)cc1	41.8% (inactive)

SMILES	growth
CN1CCN(c2ccc(Nc3nc(NCCCNS(=O)(=O)c4cccc(F)c4)c4sccc4n3)cc2)CC1	112% (inactive)
CCN(CC)S(=O)(=O)c1ccc(-c2nc(C(Cl)Cl)nc3cc(C)nn23)cc1	69.7% (inactive)
CC(=C(c1ccc(OCCCN(C)C)cc1)c1ccc(OCCCN(C)C)cc1)c1ccc(Cl)cc1	95.5% (inactive)
O=C(COc1ccc(/C=C2\C(=O)Nc3ccc(Cl)cc32)cc1)Nc1ccc(Cl)cc1	74% (inactive)
Cn1cc(-c2nc(N)nnc2-c2c[nH]c3ccc(Br)cc23)c2cc(F)ccc21	96.6% (inactive)
CCCCCc1ccc(S(=O)(=O)Nc2cc(-c3csc(N)n3)ccc2OC)cc1	80% (inactive)
COc1ccc(/C=N/N=C(/c2ccccc2)c2ccc3nc(-c4ccc(Cl)cc4)[nH]c3c2)cc1	77% (inactive)
O=C(CCCCCCN1CC(=O)N2[C@@H](c3ccc(Cl)s3)c3[nH]c4ccccc4c3C[C@H]2C1=O)NO	68.6% (inactive)
CC1(C)C=Cc2cc(/C(N)=N/C(N)=N/c3nc4ccccc4s3)ccc2O1	5.64% (active)
C/C(CC1(O)C(=O)Nc2ccccc21)=N\O (stereo not given)	98% (inactive)
CCOC(=O)c1cccnc1Nc1ccc(NC(=O)Nc2ccc(Cl)c(C(F)(F)F)c2)cc1	52.4% (inactive)
CC[C@]12C=CCN3CC[C@]4(C(=C(C(=O)OC)C1)Nc1cc5c(cc14)[C@@H]1[C@H](O5)[C@@H](O)[C@@]4(CC)CC(C(=O)OC)=C5Nc6cc(O)ccc6[C@@]56CCN1C46)C32 (stereo not given in full)	-1.32% (active)
COc1ccccc1N1CCN(C2=C(Cl)C(=O)c3ncccc3C2=O)CC1	91% (inactive)
O=C(/C=C/Nc1ccc(S(=O)(=O)Nc2ncccn2)cc1)c1ccc(N=Cc2c(O)[nH]c3ccccc23)cc1	107% (inactive)
Cc1ncn(-c2ccc(/C=N/Nc3ccnc4cc(Cl)ccc34)cc2)c1C	94.1% (inactive)
O=C(CCCCCC/C=C\c1csc(Br)n1)NO	96.8% (inactive)
C=C(C)[C@@H]1CC[C@]2(C(=O)N3CCN(C)CC3)CC[C@]3(C)[C@H](CC[C@@H]4[C@@]5(C)CC[C@H](OP(=O)(OCC)OCC)C(C)(C)[C@@H]5CC[C@]43C)[C@@H]12	75.8% (inactive)
Cc1ccccc1NC(=O)Nc1nc2ccc([N+](=O)[O-])cc2s1	15.4% (inactive)
CN1CCN(Cc2ccc(NC(=O)c3cncc(C#Cc4cnc5ccc(OCC(F)F)nn45)c3)cc2C(F)(F)F)CC1	-62.6% (active)
Cc1ccc(N2CCN(C3=C(Cl)C(=O)c4ncccc4C3=O)CC2)cc1	93.2% (inactive)
